TDP1 cell CPT: growth inhibition of DT40 Tdp1-/-;hTDP1 cells with camptothecin (screen for TDP1 inhibitors). hit rate 12% among 420,000. chicken DT40 Tdp1-/-;hTDP1 cells + 20 nM CPT, ATP luminescence, 48 h. Potency, µM (highest dose often 46.2 µM), inactives show at the highest dose activity change, negative = growth inhibition, most hits filed as inhibitors. AID 686979; note: potency is the fitted concentration of half-maximal effect; nearly all actives have a fitted effect of over 55% in size
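Cell growth measured by CellTiter-Glo luminescence after a minimum 48 h, 37 C compound exposure with 20 nM CPT in Tdp1-knockout DT40 cells stably expressing hTDP1, seeded 400/well; qHTS titration format.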
IL-1B inflam inh: inflammasome signaling inhibition, IL-1 beta readout; THP-1 LPS/ATP IL-1B secretion, AlphaLISA, 16 h; stronger effect = lower value; activity change, % at 57.5 µM; hit rate 4.7% among 360,000; AID 743279; in the data active = activity change below about -50%; inconclusive = mostly about -30% to -49%
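Secreted IL-1B measured by AlphaLISA bead assay after 16 h compound exposure of THP-1 cells; compounds (final up to 57.5 uM) added 1 h before LPS (250 ng/mL) and ATP (1.25 mM) stimulation; lower signal means less secretion.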
TDP1 cell noCPT: qHTS for Inhibitors of human tyrosyl-DNA phosphodiesterase 1 (TDP1): qHTS in cells in absence of CPT; DT40 Tdp1-/- hTDP1 cells, no CPT, ATP luminescence, 48 h; Potency, µM (highest dose often 46.2 µM), inactives show at the highest dose activity change, negative = growth inhibition, hits mostly inhibitors; hit rate 15% among 420,000; note: potency is the fitted concentration of half-maximal effect; nearly all actives have a fitted effect of over 55% in size
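Chicken DT40 Tdp1-/- cells stably complemented with human TDP1 were seeded at 400 cells/well with DMSO in place of 20 nM camptothecin. After compound pinning, cells grew at least 48 hr at 37 °C; viability read by CellTiter-Glo luminescence.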
HT1080 IDH1KD tx: toxicity to HT-1080 IDH1 knockdown cells (counter line); hit rate 2% among 360,000; HT-1080 IDH1 knockdown viability, ATP luminescence, 48 h; Potency, µM (highest dose often 46.1 µM), for inactives: at the highest dose activity, negative = toxicity, usual class: cytotoxic;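 note: potency is the fitted concentration of half-maximal effect; 0% = DMSO wells and -100% = cell-free medium wells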
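CellTiter-Glo luminescence after 48 h compound exposure at 37 degrees C of IDH1-knockdown HT-1080 cells in 5% FBS RPMI. %Activity scaled between DMSO wells and cell-free media wells, with curves fitted and assigned curve classes.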
HT1080-NT tox: kills 2HG-producing HT-1080-NT fibrosarcoma cells | AID 686970 | hit rate 1.6% among 360,000 | HT-1080-NT fibrosarcoma viability, CellTiter-Glo ATP luminescence, 48 h | Potency, µM (highest dose often 46.1 µM), without a hit: top-dose activity, negative = less viability, hits mostly cytotoxic;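 note: NT is the 2HG producing partner of a matched IDH1 knockdown line; potency is the fitted concentration of half-maximal effect; 0% = DMSO-treated cells and -100% = media-only wells without cells; nearly all actives have a fitted effect of over 55% in size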
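HT-1080-NT fibrosarcoma cells (2HG-overproducing), 750 cells/well in RPMI with 5% FBS, dosed after 2 h and incubated 48 h at 37C. CellTiter-Glo luminescence normalized to DMSO and no-cell wells; concentration-response curves fitted and classed.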
Active calls of the source: *; i = inactive; ? = inconclusive; / = no result shown; ! = repeats disagree; [ ] = remark or other dose. This is a sample that favours compounds with a hit; in the whole collection about 19% have one here. Unless noted, calls come from the whole dose curve; as a rule, active = well fitted curve in the direction sought with a large enough effect; inconclusive = small, poorly fitted or top-dose-only effect, or another doubt; inactive = no such curve, though single readings can be large; an effect the other way counts as inactive or inconclusive. Unless noted, % is set by controls: 0 for no effect and ±100 for the full control effect.

SMILES	TDP1 cell CPT	IL-1B inflam inh	TDP1 cell noCPT	HT1080 IDH1KD tx	HT1080-NT tox
O=c1c2cnn(-c3ccccc3)c2nc(-c2cccs2)n1-c1ccc(Br)cc1	?	39	0.58µM*	6%	10%
COc1ccc(NC(=O)CN(C)CC(=O)Nc2cccc(F)c2)cc1Cl	?	0	?	?	?
Clc1ccc(SCCCCN2CCNCC2)cc1	21µM*	0	18µM*	?	?
S=C(c1cccs1)N1CCN(c2ccccc2)CC1	-6%	?	-21%	-3%	-1%
O=C(OC1Cn2c(=O)ccc(=O)n2C1)c1ccccc1	-29%	-13	-3%	12%	13%
CCOc1ccc(OCCCC(=O)N2CCN(S(=O)(=O)c3ccc(Cl)cc3)CC2)cc1	?	-15	?	12%	6%
O=C(Nn1c(SCc2cccc([N+](=O)[O-])c2)nc2ccccc2c1=O)c1ccccc1	-3%	-24	?	-14%	-4%
CCCNC(=O)COc1coc(CN2CCN(c3ccccc3F)CC2)cc1=O	-25%	0	11%	0%	14%
O=C(Nc1ccc(S(=O)(=O)N2CCCCC2c2cccnc2)cc1)c1ccc(Br)cc1 (stereo not given)	16µM*	/	9.2µM*	/	/
Cc1cccc(C(=O)NC(=S)Nc2ccc(N3CCOCC3)cc2)c1	?	-7	?	11%	3%
CCOC(=O)C(NC(=O)NCc1ccccc1)(OCC)C(F)(F)F (stereo not given)	?	0	23µM*	0%	-11%
Cc1cc(C)cc(-n2c3nc4ccccc4nc3c3c(=O)n(Cc4ccco4)cnc32)c1	23µM*	-18	12µM*	2%	-1%
O=C(/C=C/c1ccc(F)cc1)Nc1nc2n(n1)C(c1ccc(Cl)cc1)C=C(c1ccccc1)N2 (stereo not given)	?	/	15µM*	/	/
COc1ccc(Nc2ncnc3onc(-c4ccc(Cl)cc4)c23)cc1Cl	18µM*	/	16µM*	/	/
O=C(c1ccc2nc[nH]c2c1)N1CCN(c2cccc(C(F)(F)F)c2)CC1	?	i	16µM*	-7%	7%
CC1(C)CC2CC(C)(CN2S(=O)(=O)c2ccccc2[N+](=O)[O-])C1 (stereo not given)	21µM*	-4	21µM*	0%	-20%
OCCCNc1cc(-c2ccccc2)nc2cc(-c3ccc(F)cc3)nn12	8.2µM*	-91*	5.2µM*	?	?
CC(CC(=O)c1ccc(F)cc1)N1CCN(c2ccccc2)CC1 (stereo not given)	18µM*	-15	?	3%	0%
CC(C)Oc1ccc(S(=O)(=O)N2CCOCC2)cc1NC(=O)C1COc2ccccc2O1 (stereo not given)	21µM*	-8	18µM*	-14%	-3%
COc1ccc(Nc2ncc3c(n2)CCN(Cc2ccccc2C)C3)c(OC)c1	?	/	10µM*	/	/
O=C(CC1CC2CCC1C2)Nc1nc(-c2ccccn2)cs1 (stereo not given)	?	91	6.5µM*	-26%	-2%
COc1ccc(C)cc1Nc1n[n+](-c2ccccc2)c(-c2ccc(C(=O)O)cc2)s1	-7%	39	-9%	-1%	7%
O=C(NCc1ccco1)/C(=C/c1ccc([N+](=O)[O-])cc1)NC(=O)c1ccco1	9%	-4	3%	-4%	2%
Cc1ccc(/C=C/c2ccc(=O)n(Cc3ccccc3Cl)n2)cc1	16µM*	?	26µM*	-1%[9.24 µM]	?
CC(=O)OC1CC(C)(C)N(OC(=O)c2ccccc2)C(C)(C)C1	?	-26	21µM*	0%	0%
SMILES	TDP1 cell CPT	IL-1B inflam inh	TDP1 cell noCPT	HT1080 IDH1KD tx	HT1080-NT tox
COc1ccc(Cl)cc1CNCCSc1nnnn1C	3%	/	-14%	/	/
Cc1ccccc1S(=O)(=O)NC(=O)C1(C)CCN1C(=O)c1cccc(F)c1 (stereo not given)	-2%	-10	-5%	5%	24%
Cc1ccc(CCc2nnc(SCC(=O)Nc3cccc(Cl)c3)n2-c2ccccc2)o1	?	1	13µM*	-12%	-25%
CSc1ccccc1-c1cnc(NC(C)=O)cn1	2.6µM*	-26	-47%	22%	?
O=C1c2ccccc2C(=O)c2c1cccc2N(CCO)CCO	-21%	-10	-29%	-29%	?
Cc1cc(NCc2ccco2)nc2cc(O)ccc12	?	1	?	2%	0%
O=c1cc(CN2CCN(Cc3ccccc3)CC2)c2ccc(O)cc2o1	1%	31	?	-11%	-2%
O=C(NCCCN1CCCC1=O)c1cc(-c2ccc3c(c2)OCO3)nc2ccccc12	16µM*	12	?	-22%	-2%
CC(=O)n1cc(C(C[N+](=O)[O-])SCCN)c2ccccc21 (stereo not given)	5.2µM*	-97*	5.2µM*	?	?
Cc1cccc(/C=C/c2onc(C)c2S(=O)(=O)N2CCC(C(=O)N3CCCCCC3)CC2)c1	?	?	23µM*	-3%	-7%
COc1c2c(cc3oc(=O)ccc13)OC(C)(C)C=C2	?	10	26µM*	-5%	0%
N/C(=N\OC(=O)c1ccccc1)c1cccnc1	-11%	5	8%	2%	7%
O=C(CSc1n[nH]c(-c2ccccc2Cl)n1)NCCc1ccccc1	9.2µM*	/	21µM*	/	/
O=C(c1ccco1)N1CCN(c2cc(C(F)(F)F)nc3ncnn23)CC1	-13%	10	-20%	-17%	-5%
CC(=O)c1ccc(S(=O)(=O)N2CCN(C(=O)c3ccc(-n4nc(C)c(Cl)c4C)cc3)CC2)cc1	16µM*	-14	13µM*	-12%	-5%
CCOc1cc(C(=O)Nc2ccc3nc(N4CCN(C)CC4)cc(C)c3c2)cc(OCC)c1OCC	18µM*	/	4.6µM*	/	/
CCCCCCCCCCCCCC[N+](C)(C)C	0.94µM*	/	0.6µM*	/	/
CCOc1ccc(CNC(=O)c2ccc3c(c2)sc2nc(-c4ccc(OC)cc4)cn23)cc1	-3%	/	-18%	/	/
CC(=O)c1cccc(OCC(O)CNCCc2ccc(Cl)cc2)c1 (stereo not given)	?	?	-15%	-23%	-1%
COC(=O)CN(C)C(=O)c1ccc(OC)c(OC2CCN(C(C)C)CC2)c1	-27%	9	0%	8%	9%
CC(C)NC(=O)c1ccc(C(C)C)cc1	-2%	-14	?	12%	21%
COc1ccc2c(CNCc3cccs3)c(C(=O)O)n(Cc3ccc(F)cc3)c2c1	18µM*	/	9.2µM*	/	/
Cc1ccc(NC(=O)/C(C#N)=C\c2ccc(-c3ccc(Cl)cc3)o2)c(C)c1	12µM*	/	-97%	/	/
Cc1c(Cl)cccc1NC(=O)Nc1nnc(N2CCCCCC2)s1	-12%	/	-16%	/	/
CCOC(=O)c1cnc2c(C)cc(Cl)cc2c1N1CCN(C)CC1	?	-64*	?	6%	1%
Fc1cccc(-c2cc3nc4c(c(NCc5ccco5)n3n2)CCCC4)c1	?	-92*	-19%	-13%	?

High-throughput results as filed in PubChem.
